Where “and” joins values, the source holds several entries; their conditions need not be identical. Identical values can stand only once. Screen size: about 360,000 compounds; about 11,000 (3.1%) were called active. Where a call stands in place of a potency, no number is given. Inconclusive results (about 4%) are left out. Calls come from the whole dose curve; as a rule, active = well fitted inhibition curve with a large enough effect; inconclusive = small, poorly fitted or top-dose-only effect; inactive = no such curve, though single readings can be large or run the other way. For the sample, actives were picked, then their nearest neighbours and some compounds at random.
Biological target: Schistosoma mansoni thioredoxin glutathione reductase (TGR) (UniProt Q962Y6)
Assay: qHTS Assay for the Inhibitors of Schistosoma Mansoni Peroxiredoxins; note: nearly all actives have a fitted effect of over 60% in size
Conditions: purified TGR, DTNB reduction, TNB absorbance 405 nm; series mostly up to 114 µM
How it was run: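 Kinetic colorimetric format: TGR-catalysed, NADPH-driven DTNB reduction monitored via TNB absorbance. Enzyme dispensed at 20 nM; compound exposure 15 min at room temperature before reaction start.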
Potency is the fitted concentration of half-maximal effect.

Structure (SMILES) | Potency
Clc1cccc(-c2nc3nc4ccccc4nc3n2Cc2ccco2)c1 | 17.8 µM (active)
CCOC(=O)C1(C)NC(c2ccco2)C2C(=O)N(c3ccccc3)C(=O)C21 (stereo not given) | inactive
Cc1ccccc1CN1C[C@@H]2C[C@@H](c3cn(C)nc3-c3ccccc3)N3CCC[C@@]23C1=O | 7.94 µM (active)
CCOC(=O)C1CCCN(C(=O)c2cncc(Br)c2)C1 (stereo not given) | inactive
COc1ccc(S(=O)(=O)NCC(c2ccc(N(C)C)cc2)N2CCc3ccccc32)cc1OC (stereo not given) | inactive
CCOC(=O)c1ccc(NC(=O)C2CC(=O)N(c3ccc(C(C)C)cc3)C2)cc1 (stereo not given) | inactive
O=C(CC1Oc2ccccc2NC1=O)NCc1ccc(F)cc1 (stereo not given) | inactive
Cc1[nH]c2ccccc2c1C(=O)CN1CCCC(C)C1 (stereo not given) | 25.1 µM (active)
CCCOC(=O)c1c(NC(=O)c2cc3nc(-c4ccc(OC)cc4)cc(C(F)(F)F)n3n2)sc2c1CCCC2 | inactive
O=C(CSC1CC(=O)N(CCc2ccccc2)C1=O)Nc1ccc(Cl)cc1 (stereo not given) | inactive
COc1ccc(CNC(=O)c2cc3c(s2)-c2ccccc2OC3)cc1 | inactive
Cc1ccccc1CNC(=O)CCc1cn(Cc2ccccc2C)c2ccccc12 | inactive
CCOC(=O)c1ccc(N2C(=O)c3[nH]nc(-c4ccccc4)c3C2c2ccc(C(C)C)cc2)cc1 (stereo not given) | inactive
COc1ccc(CNc2nc(-c3ccc(Cl)cc3)nn2C(=O)c2ccccc2)cc1 | inactive
Cc1cc(C)c2oc(C(=O)Nc3c(C(=O)Nc4ccccc4)oc4ccccc34)cc(=O)c2c1 | inactive
COc1ccc(CNC(=O)c2cc3c(=O)[nH]c4ccc(C)cc4c3s2)c(OC)c1 | inactive
CC(C)c1cc(CN2CCOCC2)cc(C(C)C)c1O | 3.98 µM (active)
CCOC(=O)c1scc(-c2ccccc2)c1S(=O)(=O)Nc1ccccc1F | inactive
CCCNc1ncnc2c1c(-c1ccccc1)cn2-c1ccc(OCC)cc1 | inactive
CCOC(=O)N1CCN(CC(=O)c2c(C)[nH]c3ccccc23)CC1 | 35.5 µM (active)
Cn1c(SCc2c(F)cccc2Cl)nnc1-c1cnccn1 | inactive
Cc1ccc(N(CC(=O)NCc2ccc(Cl)cc2)S(=O)(=O)N(C)C)cc1 | inactive
Cc1ccccc1-n1c(C)cc(/C=C2\NC(=O)NC2=O)c1C | inactive
Cn1c(C(=O)Nc2cccc(C(F)(F)F)c2)cc2c(=O)n3ccccc3nc21 | inactive

Structure (SMILES) | Potency
CCCNC(=O)c1ccc(Cn2c(SCC(N)=O)nc3ccccc3c2=O)cc1 | inactive
COc1ccccc1-c1nnc(SCC(N)=O)o1 | inactive
Cc1ccc(NC(=O)C2CCCN2C(=O)OCc2ccccc2)cc1C (stereo not given) | inactive
O=C(Nc1nnc(C2CC(=O)N(c3ccc(Cl)cc3)C2)s1)c1ccco1 (stereo not given) | inactive
COc1cccc(CNC(=O)Cn2ncn3c(cc4ccccc43)c2=O)c1 | inactive
Cc1ccc(-n2ncc3c(NCCCn4ccnc4)ncnc32)cc1Cl | inactive
C[C@@]12C(=O)N(c3cccc(Br)c3)C(=O)N1[C@H](c1ccc(Cl)cc1)[C@@H]1C(=O)N(C3CCCCC3)C(=O)[C@@H]12 | inactive
CCOC(=O)c1cc2c(=O)n3ccccc3nc2n(CC2CCCO2)c1=NC(=O)c1ccccc1Br (stereo not given) | inactive
CCN1CCN(C(=O)C2CCCN(S(=O)(=O)c3ccc(OC)c(OC)c3)C2)CC1 (stereo not given) | inactive
CCOC(=O)N1CCc2c(sc3c2c(=O)n(-c2ccc(CC)cc2)c(=O)n3C)C1 | inactive
COC(=O)c1cc(C(=O)N(Cc2ccccc2)c2ccccn2)cc([N+](=O)[O-])c1 | inactive
O=C(O)c1ccc(Nc2nc(-c3ccccc3)c3cc(Br)ccc3n2)cc1 | inactive
CCC(C)c1ccc2oc(-c3ccc(NC(=O)c4cc5ccccc5o4)cc3)nc2c1 (stereo not given) | inactive
CC(=O)N1CCCc2cc(S(=O)(=O)N3CCC(C(=O)NCc4ccc(F)cc4)CC3)ccc21 | inactive
O=C(CN1C(=O)COc2ccccc21)Nc1ccc(F)cc1 | 70.8 µM (active)
Cc1ccc(CCNC(=O)c2nnc(Cc3cccc(F)c3)o2)cc1 | inactive
Cc1ccc(NC(=O)CCCn2c(=O)c3cccn3c3ccccc32)cc1Cl | inactive
COc1cccc(-c2nc3n(n2)C(c2ccccc2Cl)C(C(N)=O)=C(C)N3)c1 (stereo not given) | inactive
O=C(CSc1nc(Nc2ccc(F)c(F)c2)c2ccccc2n1)c1ccc(Cl)cc1 | inactive
O=C1C=C(c2ccc(Cl)cc2)C(=O)N1Nc1ccccc1 | inactive
O=C(CCS(=O)(=O)c1ccccc1)NC1CCCC1 | inactive
O=C(NCC#CCSc1nnc(-c2cccc3ccccc23)o1)c1cccs1 | 22.4 µM (active)
CNC(=O)c1c(NC(NC(=O)c2ccco2)C(=O)c2ccc(Cl)cc2)sc2c1CCCC2 (stereo not given) | 25.1 µM (active)
C=CCn1c(CSc2nc3ccccc3s2)nnc1SCC(=O)NCc1ccco1 | 11.2 µM (active)

Structure (SMILES) | Potency
COc1ccc(NC(=O)C2CCCN(S(=O)(=O)c3cccc4nonc34)C2)cc1Cl (stereo not given) | inactive
COc1cccc(C(=O)N(Cc2cccc(Cl)c2)Cc2ccco2)c1 | inactive
Cc1cc(N)n(-c2ccc(S(=O)(=O)N3CCCC3)cc2[N+](=O)[O-])n1 | 50.1 µM (active)
Cc1ccc(C2C=C(c3ccc(Cl)cc3)Nc3nc(NC(=O)CCC(=O)O)nn32)cc1 (stereo not given) | 17.8 µM (active)
Cc1cccc(OP(=O)(Nc2c(C)n(C)n(-c3ccccc3)c2=O)Oc2cccc(C)c2)c1 | inactive
O=C(CCc1nc(CN2CCN(S(=O)(=O)c3ccc(Cl)cc3)CC2)no1)N1CCCCC1 | inactive
COc1ccc(CCNc2nc(-c3ccc(F)cc3)cc(C(F)(F)F)n2)cc1OC | inactive
C/C=C(\C)C(=O)N1CC2(CC(c3cccc(NC(=O)CCCCC)c3)=NO2)C[C@@H]1C(N)=O (stereo not given in full) | inactive
COc1ccc(CCNC(=O)c2ccc3c(c2)sc2nc(-c4ccc(C)cc4)cn23)cc1OC | inactive
COc1ccc(Cn2c(=O)n(-c3ccccc3C)c(=O)c3c4c(sc32)CN(C(C)=O)CC4)cc1 | inactive
COCCN1C(=O)C(=O)/C(=C(/O)c2ccc(S(=O)(=O)N3CCOCC3)cc2)C1c1ccc(O)c(OC)c1 (stereo not given) | inactive
C=C(Br)CN1CCN(CC(=C)Br)CC1 | 10 µM (active)
COc1ccc(-c2cn3c(C)c(C(=O)Nc4cc(C)cc(C)c4)sc3n2)cc1 | inactive
O=C(Cn1c[n+](CC(=O)c2ccc([N+](=O)[O-])cc2)cn1)c1ccc([N+](=O)[O-])cc1 | 10 µM (active) and 44.7 µM (active)
COc1cc(CC(=O)N/N=C/c2ccccc2)c([N+](=O)[O-])cc1OC | inactive
Cc1cc([N+](=O)[O-])c(-c2ccc(/C=N/n3cnnc3)o2)cc1Cl | 50.1 µM (active)
COC(=O)C1=C(C)NC2=C(C(=O)c3ccccc32)C1c1ccc(-c2ccc(C(=O)O)cc2)o1 (stereo not given) | 20 µM (active)
Cc1nnc(SCC(=O)NCc2ccccc2Cl)c2nn(-c3ccccc3)c(C)c12 | inactive
CCCCc1nn2c(=O)cc(COC(=O)c3cccc(NC(=O)COc4ccccc4)c3)nc2s1 | inactive
COc1ccccc1OCCNC(=O)c1cc([N+](=O)[O-])cc([N+](=O)[O-])c1 | inactive
CCOc1ccccc1C(=O)NCc1ccc2c(c1)CCN2C(=O)c1ccc(F)cc1 | inactive
Cc1cc(C)c2nc(N(CCN(C)C)C(=O)/C=C/c3cccs3)sc2c1 | inactive
CC(C)C(=O)NC(=S)Nc1ccccc1F | inactive
COc1ccc(OC)c(NC(=O)C2CCN(S(=O)(=O)c3ccc(C)cc3)CC2)c1 | inactive

Structure (SMILES) | Potency
CC(C)Cn1c(CCC(=O)O)ccc1-c1cccs1 | 22.4 µM (active)
CCn1c2c(c(=O)n3ncc(C(=O)N4CCN(c5ccccc5)CC4)c13)CN(Cc1ccc(OC)cc1)CC2 | inactive
CCOc1ccc(CNC(=O)c2cc(-c3ccc(Cl)s3)nc3ccccc23)cc1 | inactive
O=C(Nc1ccc(N2CCCC2=O)cc1)c1cncc(Br)c1 | inactive
CCCC12CN3CC(CCC)(CN(C1)C3c1c[nH]c3ccc(OC)cc13)C2=O (stereo not given) | inactive
COc1cc(CN2CCC(n3nccc3NC(=O)CCCc3ccccc3)CC2)ccc1O | 44.7 µM (active)
CCOC(=O)c1c(NC(=O)/C=C/c2ccco2)sc(C)c1C | 35.5 µM (active)
CCOC(=O)C1CCN(c2nc3c(S(=O)(=O)c4ccc(CC)cc4)nnn3c3ccc(Cl)cc23)CC1 | inactive
Oc1cc2c(cc1CN1CCN(c3ccccc3)CC1)OCO2 | 1.58 µM (active)
Cn1nc(-c2ccccc2)c(-c2ccccc2)c(C(=O)Nc2ccc(S(N)(=O)=O)cc2)c1=O | inactive
CCOc1ccc(N(C)S(=O)(=O)c2cc(-c3cnc(C)o3)ccc2OC)cc1 | inactive
Cc1cccc(N2CCN(C(=O)CCSCc3ccccc3F)CC2)c1C | inactive
CCN1CCN(c2ncc3c(n2)CC(c2ccccc2O)CC3=O)CC1 (stereo not given) | inactive
O=C(NCCS(=O)(=O)N1CCN(c2ccc(F)cc2)CC1)c1ccccc1Br | inactive
COc1ccc(C(=O)Nc2ccc(-n3nncc3-c3ccccc3)cc2)cc1OC | inactive
CCS(=O)(=O)Nc1ccc(C2=NN(C(C)=O)C(c3cccs3)C2)cc1 (stereo not given) | inactive
O=C(NCc1ccco1)c1ccc(Cn2c(=O)c3sccc3n(Cc3ccc(F)cc3)c2=O)cc1 | inactive
COc1ccc(C(=O)NN2C(=O)C3C(c4ccccc4)C=CC(c4ccccc4)C3C2=O)cc1 (stereo not given) | inactive
O=C(CCn1nnc2ccccc21)OCC(=O)c1ccc([N+](=O)[O-])cc1 | inactive
CC(C)=C1C2CCC1C1C(=O)N(NC(=O)c3ccco3)C(=O)C21 (stereo not given) | inactive
O=C(Cn1c(-c2cccs2)cc2ccccc21)NCCc1ccc(Cl)cc1 | inactive
CC(C)c1ccc(S(=O)(=O)Nc2ccc(O)c(Sc3nc4ccccc4s3)c2)cc1 | inactive
COc1ccc(OC)c(NC(=O)Cc2cccs2)c1 | inactive
